Source: PubChem BioAssay (NCATS)
Results filed as inconclusive are left out. Active and inactive are the calls of the source. The call rests on the fitted dose curve; in most records, active means well fitted curve in the direction sought with a large enough effect; inconclusive means small, poorly fitted or top-dose-only effect, or another doubt; inactive means no such curve, though single readings can be large; an effect the other way counts as inactive or inconclusive.

How the values were obtained:
[1] = Primary redox qHTS assay for identification of artifact compounds. (AID 1845223)
Procedure, shortened: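 Amplex Red (25 uM) and HRP (250 mU/mL) in HBSS, with compounds for 15 min, then 250 uM DTT for 30 min, room temperature, dark. Fluorescence 525/598 nm read; normalized to DMSO and 10 uM DA3003; Hill fit.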

[2] = Quantitative High-Throughput drug screen in 47 multiple myeloma cell lines against the NCATS MIPE library collection: FR4_PLB cell viability assay (AID 1918924; further: nearly all actives have a fitted effect of over 35% in size; further: potency means the concentration at half of the fitted maximal effect)
Procedure, shortened: (§1)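 Luminescent ATP measurement with CellTiter-Glo gives viability, scaled between DMSO-only wells (100%) and media-only wells (0%). Cells, 500 per well, faced library compounds for 48 hours at 37C.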

[3] = Quantitative High-Throughput drug screen in 47 multiple myeloma cell lines against the NCATS MIPE library collection: EJM_DSMZ cell viability assay (AID 1918926; further: nearly all actives have a fitted effect of over 30% in size; further: potency means the concentration at half of the fitted maximal effect)
Procedure, shortened: (§2)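 Myeloma cell lines, 500 cells per well, exposed to MIPE 4.0 library compounds for 48 h at 37C, 5% CO2. Viability from ATP by CellTiter-Glo luminescence; normalised to DMSO (100%) and media-only (0%) wells.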

[4] = Quantitative High-Throughput drug screen in 47 multiple myeloma cell lines against the NCATS MIPE library collection: AMO1_DSMZ cell viability assay (AID 1918927; further: nearly all actives have a fitted effect of over 30% in size; further: potency means the concentration at half of the fitted maximal effect)
Procedure, shortened: as §2

[5] = Quantitative High-Throughput drug screen in 47 multiple myeloma cell lines against the NCATS MIPE library collection: Karpas620_DSMZ cell viability assay (AID 1918959); further: nearly all actives have a fitted effect of over 30% in size; further: potency means the concentration at half of the fitted maximal effect
Procedure, shortened: as §1

[6] = Quantitative High-Throughput drug screen in 47 multiple myeloma cell lines against the NCATS MIPE library collection: KMM1_JCRB cell viability assay (AID 1918960); further: nearly all actives have a fitted effect of over 30% in size; further: potency means the concentration at half of the fitted maximal effect;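 on viability (% of DMSO): 100% = DMSO-treated cells and 0% = medium-only wells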
Procedure, shortened: (§3)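 Here, 48 h treatment with MIPE 4.0 agents at 37 °C preceded an ATP luminescence read. Plating density was 500 cells per well.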

[7] = Quantitative High-Throughput drug screen in 47 multiple myeloma cell lines against the NCATS MIPE library collection: ARP1_JJKsccF8 cell viability assay (AID 1918928; further: nearly all actives have a fitted effect of over 40% in size; further: potency means the concentration at half of the fitted maximal effect)
Procedure, shortened: as §3

[8] = Quantitative High-Throughput drug screen in 47 multiple myeloma cell lines against the NCATS MIPE library collection: ARD_JJKsccE7 cell viability assay (AID 1918929; further: potency means the concentration at half of the fitted maximal effect)
Procedure, shortened: as §2

[9] = Quantitative High-Throughput drug screen in 47 multiple myeloma cell lines against the NCATS MIPE library collection: Delta47_JCRB cell viability assay (AID 1918925; further: nearly all actives have a fitted effect of over 45% in size; further: potency means the concentration at half of the fitted maximal effect)
Procedure, shortened: as §2

[10] = Quantitative High-Throughput drug screen in 47 multiple myeloma cell lines against the NCATS MIPE library collection: Karpas417_ECACC cell viability assay (AID 1918961); conditions: Karpas417 myeloma viability, CellTiter-Glo ATP luminescence, 48 h; viability (% of DMSO): at 45.8 µM (top of the series); further: potency means the concentration at half of the fitted maximal effect
Procedure, shortened: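 Steps: seed 500 cells per well; pin-transfer MIPE 4.0 library; incubate 48 h at 37C, 5% CO2, humidified; add CellTiter-Glo, 5 min room temperature; read luminescence.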

SMILES	Potency [1]	Potency [2]	Potency [3]	Potency [4]	Potency [5]	Potency [6]	Potency [7]	Potency [8]	Potency [9]	Potency [10]	viability (% of DMSO) [10]
C1Cc2[nH]nc(-c3nn[nH]n3)c2C1	inactive	inactive	inactive	inactive	inactive	inactive					
Clc1cccc(-n2nnnc2NCc2ccccc2Oc2ccccn2)c1Cl	inactive	inactive	inactive								
Cn1cc(-c2[nH]c3cc(NC(=O)[C@H](N)C4CCCCC4)cc4c3c2C=NNC4=O)cn1	inactive	0.296 µM (active)	0.526 µM (active)	2.96 µM (active)			7.43 µM (active)	4.69 µM (active)			
C[C@@H]1COC(Nc2ccc3ncnc(Nc4ccc(OCc5nccs5)c(Cl)c4)c3c2)=N1	inactive	16.6 µM (active)		4.69 µM (active)	14.8 µM (active)	10.5 µM (active)			2.64 µM (active)		
Cn1c(=O)n(-c2ccc(C(C)(C)C#N)cc2)c2c3cc(-c4cnc5ccccc5c4)ccc3ncc21	inactive	0.0093 µM (active)	0.833 µM (active)				0.0187 µM (active)				
Cn1c(CNc2ccc(C(=N)N)cc2)nc2cc(C(=O)N(CCC(=O)O)c3ccccn3)ccc21	inactive	inactive		inactive			inactive	inactive			
COc1cc2c(cc1-c1c(C)noc1C)ncc1[nH]c(=O)n([C@H](C)c3ccccn3)c12	inactive	0.833 µM (active)	10.5 µM (active)	0.332 µM (active)	5.9 µM (active)		0.332 µM (active)	0.296 µM (active)		0.148 µM (active)	
CC(=O)Nc1nc(C)c(-c2ccc(Cl)c(S(=O)(=O)NCCO)c2)s1	inactive	13.2 µM (active)	11.8 µM (active)	1.32 µM (active)	6.62 µM (active)	3.72 µM (active)		0.418 µM (active)		0.132 µM (active)	
Cc1c(Cn2c(C)nc3c(C(=O)O)cc(N4CCOCC4)cc32)cccc1C(F)(F)F	inactive	5.9 µM (active)		14.8 µM (active)	inactive	20.9 µM (active)			5.9 µM (active)		
Cc1[nH]nc2ccc(-c3cncc(OC[C@@H](N)Cc4ccccc4)c3)cc12	inactive	4.18 µM (active)		0.935 µM (active)	2.09 µM (active)		4.69 µM (active)	2.09 µM (active)			
CC(C)(O)c1cc2nc(-c3cnc(N)nc3)nc(N3CCOCC3)c2s1	inactive	0.235 µM (active)	0.743 µM (active)	0.0935 µM (active)	0.166 µM (active)	0.0332 µM (active)	0.0187 µM (active)			0.0148 µM (active)	
Cc1ccc(C(N)=O)cc1Nc1nccc(-c2cn(C(C)C)c3cnccc23)n1	inactive	9.35 µM (active)	7.43 µM (active)	2.64 µM (active)	6.62 µM (active)	4.18 µM (active)	6.62 µM (active)			2.96 µM (active)	
Cc1ccc2nc(NC(=O)CSc3nc4c(c(=O)n3-c3ccccc3)SCC4)sc2c1	inactive	5.9 µM (active)	6.62 µM (active)	9.35 µM (active)				13.2 µM (active)		23.5 µM (active)	
COc1cc2c(NC3CCN(C(C)C)CC3)nc(C3CCCCC3)nc2cc1OCCCN1CCCC1	inactive	7.43 µM (active)			8.33 µM (active)	23.5 µM (active)	7.43 µM (active)				
NC(=O)c1c(OCc2c(F)cc(Br)cc2F)nsc1NC(=O)NCCCCN1CCCC1	inactive		20.9 µM (active)		inactive			inactive	7.43 µM (active)	inactive	
COc1ccc2c(c1)CC[C@@H](CN(C)CC(=O)O)[C@H]2c1ccccc1	inactive	1.05 µM (active)		0.59 µM (active)		1.32 µM (active)	3.32 µM (active)	1.32 µM (active)			
CCCNC(=O)Nc1ccc(Oc2ncnc3cc(OC)c(OC)cc23)cc1Cl	inactive		inactive	inactive	inactive		inactive				
CC(C)Nc1cc(C(F)(F)F)cc2nc(NC(=O)c3cccnc3)nn12	inactive		14.8 µM (active)		inactive	inactive		inactive			
C[C@]1(CO)CN(c2cc(C(=O)Nc3ccc4c(c3)-c3c(c(C(N)=O)nn3-c3ccc(F)cc3)CC4)c(Cl)cn2)C[C@@]1(C)CO	inactive				1.66 µM (active)	0.209 µM (active)			9.35 µM (active)	2.64 µM (active)	
NC1(Cc2ccc(Cl)cc2)CCN(c2ncnc3[nH]ccc23)CC1	inactive			2.09 µM (active)		3.72 µM (active)	2.96 µM (active)	0.935 µM (active)	0.935 µM (active)		
CCCCCN(CCC12CC3CC(CC(C3)C1)C2)C(=O)NCCCc1ccncc1	inactive	18.7 µM (active)		14.8 µM (active)	2.96 µM (active)	inactive					
COc1cccc2nc(-c3cccs3)nc(NN3C(=O)C=C(C)C3=O)c12	inactive	1.87 µM (active)		0.0935 µM (active)			0.0418 µM (active)	1.66 µM (active)		0.0526 µM (active)	
Cc1cc(Nc2nc(N[C@@H](C)c3ccc(F)cc3)c(C#N)cc2F)n[nH]1	inactive		16.6 µM (active)	0.235 µM (active)	0.296 µM (active)	1.87 µM (active)	1.05 µM (active)		2.96 µM (active)	0.209 µM (active)	
CC(C)c1cc(-c2n[nH]c(=O)n2-c2ccc3c(ccn3C)c2)c(O)cc1O	inactive			0.0296 µM (active)	0.0296 µM (active)	0.0372 µM (active)	0.0296 µM (active)	0.0166 µM (active)		0.0166 µM (active)	
C=CC(=O)Nc1cccc(Oc2nc(Nc3ccc(N4CCN(C)CC4)cc3)ncc2Cl)c1	inactive			5.26 µM (active)	5.26 µM (active)	9.35 µM (active)	13.2 µM (active)	16.6 µM (active)			
Cc1cn2cc(C(=O)N(C)CCO)cc(N[C@@H]3CCOc4cccc(C)c43)c2n1	inactive			inactive		inactive	inactive		inactive		
NC(=O)c1cccc2cn(-c3ccc([C@@H]4CCCNC4)cc3)nc12	inactive	inactive									72.2% (active)
CS(=O)(=O)c1ccc(-c2cnc(N)c(C(=O)Nc3ccccc3)n2)cc1	inactive	18.7 µM (active)			inactive			inactive			
